Data on 40 compounds can be found in the supplement of paper PMC10646978.

Values without a mark were called inactive.

The assay deals with RAW-Dual (murine macrophage reporter line). Kind of assay: viability score (confluency relative to resting cells, overnight) (fraction); higher = more viable, active = viable (0.7 or more). The note with it: modulator concentration 10 µM. Summed up: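 A compound met the cutoff when both of two confluency masks exceeded 70% of resting cells. Those masks were made with IncuCyte software from IncuCyte images of RAW-Dual macrophages treated overnight at 10 μM final. This is the basis of the viability score, which is confluency relative to resting cells.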
For `Cl.OC(CC#CCN1CCCC1)(c1ccccc1)c1ccccc1`, the viability score was 0.597. As for `CCN(CC)CC#CCOC(=O)C(O)(c1ccccc1)C1CCCCC1.Cl` (stereo not given), the viability score was 1.02 (active). For the compound `CCSC1=C(C#N)C2(CCCC2)C(C#N)C(=O)N1` (stereo not given), the viability score is 0.988 (active). `CC(=O)Nc1ccc(O)cc1` [Prestw-868]: the viability score was 0.998 (active). As to `COc1ccc(CNc2nc(N3CCC[C@H]3CO)ncc2C(=O)NCc2ncccn2)cc1Cl`, the viability score is 1 (active).

In the case of `COc1ccc(CCNCC(O)COc2cccc(C)c2)cc1OC.Cl` (stereo not given), the viability score was 0.985 (active).

For `CCCC(CCC)C(=O)O`, the viability score was 0.992 (active). With `CNc1ncnc2c1ncn2[C@@H]1O[C@H](CO)[C@@H](O)[C@H]1O` [Prestw-338], the viability score is 1.05 (active). Consider `CN1CCN2c3ccccc3Cc3ccccc3C2C1.Cl` (stereo not given), for which the viability score was 0.307. Take `CN1CC(=O)N2[C@H](c3ccc4c(c3)OCO4)c3[nH]c4ccccc4c3C[C@@H]2C1=O`: the viability score was 0.981 (active). Take `Cc1ccc2[nH]c3nc(NN)nnc3c2c1`: the viability score is 1 (active). As for `N#Cc1nc(-c2ccc(COc3ccc(Cl)cc3)o2)oc1N1CCCCC1`, the viability score is 0.998 (active). Then `Nc1ccn([C@H]2CC[C@@H](CO)O2)c(=O)n1`, with 0.995 (active). As for `COc1ccccc1-n1ncc2c(C)nnc(SCC(=O)NCc3ccccc3Cl)c21`, the viability score is 0.944 (active). For `Cc1[nH]nc(-c2ccc(OCc3ccccc3)c(C)c2O)c1-c1cnn(-c2ccccc2)c1`, the viability score was 1.01 (active). Regarding `CCOc1ccccc1OCCCCOc1ccc(I)cc1`, the viability score is 1 (active).

Take `CC1CC(=O)C2=C(C1)OC(N)=C(C#N)C2c1cccc2ccccc12` (stereo not given): the viability score is 1 (active). For `COC(=O)C1=C(C)N(C)C(C)=C(C(=O)OC)C1c1cccc(C(F)(F)F)c1`, the viability score was 1.01 (active). On to `CNS(=O)(=O)C[C@H]1CC[C@H](N(C)c2ncnc3[nH]ccc23)CC1.O=C(O)/C=C\C(=O)O`, for which the viability score is 0.997 (active). Then `Oc1nc(O)nc(N(c2ccccc2)c2ccccc2)n1`, with 1 (active); and `Cn1c(=O)c2c(ncn2CC(O)CO)n(C)c1=O` (stereo not given), with 0.996 (active); and `CC(C)CNC(=O)C(=O)Nc1ccc(C(C)C)cc1`, with 1 (active). As for `CN1C(=O)C(=Cc2cccc3ccccc23)SC1=S`, the viability score was 0.998 (active). With `O=C(Nc1cc(N2CCN(Cc3ccccc3)CC2)ncn1)c1ccc2ccccc2n1`, the viability score was 1.01 (active). Then `O=C(NCCN1CCN(c2ccc(Cl)cc2)CC1)c1cnccn1`, with 0.998 (active). As to `Cc1nnc(C(C)C)n1C1CC2CCC(C1)N2CC[C@H](NC(=O)C1CCC(F)(F)CC1)c1ccccc1` (stereo not given in full), the viability score is 1 (active).

As to `O=C(CSC1CC(=O)N(c2ccc(C(=O)O)cc2)C1=O)Nc1ccc(F)cc1` (stereo not given), the viability score was 1.01 (active). Take `CCCCSc1nnc2c(n1)OC(c1cccc(C)n1)Nc1ccc(Br)cc1-2` (stereo not given): the viability score is 1 (active).

For the compound `Cc1ccc(-n2c(=O)c3c4c(sc3n3c(S)nnc23)CCCC4)cc1`, the viability score was 0.993 (active).

In the case of `Cc1cc(C)n(CCNc2nc3ccccc3s2)n1`, the viability score was 0.993 (active). For `CCN(CC)CC(=O)Nc1c(C)cccc1C.Cl`, the viability score was 0.997 (active). For the compound `COc1cc(C=C(C#N)c2nc3ccccc3[nH]2)cc(Cl)c1O`, the viability score is 0.998 (active). For the compound `C/C(O)=C(\C#N)C(=O)Nc1ccc(C(F)(F)F)cc1`, the viability score was 1 (active). As for `CC(C)CSc1nnc2c(n1)[nH]c1ccccc12`, the viability score was 0.998 (active). The result for `O=C1c2ccccc2C(=O)c2c1ccc(O)c2O` reads 0.999 (active); that for `Oc1cccc(C=Nc2ccc(N=Cc3cccc(O)c3O)cc2)c1O`, 0.984 (active). As to `COCC(=O)N1CCC2(CC1)NC(=O)N(Cc1ccc(Cl)cc1)C2=O`, the viability score was 1 (active).

For the compound `CS(=O)(=O)N1CCN(Cc2cc3nc(-c4cccc5[nH]ncc45)nc(N4CCOCC4)c3s2)CC1`, the viability score is 0.888 (active).

Regarding `COc1ccc(C=Nn2cnnc2)cc1COc1cc(C)c(Cl)cc1C(C)C`, the viability score was 0.995 (active).

For the compound `C#CCN[C@@H]1CCc2ccccc21` [Prestw-1734], the viability score is 0.996 (active).
